In paper PMC4336329 (PLoS ONE, 2015):
In all, about 310,000 compounds went through this assay and about 14,000 (4.5%) showed an effect of 50% or more. Effects have a minus sign here. Many of the other results were omitted from the sample, so strong results are more common in it than they were.

target: human ether-à-go-go-related gene (hERG) potassium channel (human, UniProt Q12809); assay: primary screen, population patch clamp on CHO cells stably expressing hERG; higher = less effect of the substance
Sequence (Q12809 whole entry, looked up): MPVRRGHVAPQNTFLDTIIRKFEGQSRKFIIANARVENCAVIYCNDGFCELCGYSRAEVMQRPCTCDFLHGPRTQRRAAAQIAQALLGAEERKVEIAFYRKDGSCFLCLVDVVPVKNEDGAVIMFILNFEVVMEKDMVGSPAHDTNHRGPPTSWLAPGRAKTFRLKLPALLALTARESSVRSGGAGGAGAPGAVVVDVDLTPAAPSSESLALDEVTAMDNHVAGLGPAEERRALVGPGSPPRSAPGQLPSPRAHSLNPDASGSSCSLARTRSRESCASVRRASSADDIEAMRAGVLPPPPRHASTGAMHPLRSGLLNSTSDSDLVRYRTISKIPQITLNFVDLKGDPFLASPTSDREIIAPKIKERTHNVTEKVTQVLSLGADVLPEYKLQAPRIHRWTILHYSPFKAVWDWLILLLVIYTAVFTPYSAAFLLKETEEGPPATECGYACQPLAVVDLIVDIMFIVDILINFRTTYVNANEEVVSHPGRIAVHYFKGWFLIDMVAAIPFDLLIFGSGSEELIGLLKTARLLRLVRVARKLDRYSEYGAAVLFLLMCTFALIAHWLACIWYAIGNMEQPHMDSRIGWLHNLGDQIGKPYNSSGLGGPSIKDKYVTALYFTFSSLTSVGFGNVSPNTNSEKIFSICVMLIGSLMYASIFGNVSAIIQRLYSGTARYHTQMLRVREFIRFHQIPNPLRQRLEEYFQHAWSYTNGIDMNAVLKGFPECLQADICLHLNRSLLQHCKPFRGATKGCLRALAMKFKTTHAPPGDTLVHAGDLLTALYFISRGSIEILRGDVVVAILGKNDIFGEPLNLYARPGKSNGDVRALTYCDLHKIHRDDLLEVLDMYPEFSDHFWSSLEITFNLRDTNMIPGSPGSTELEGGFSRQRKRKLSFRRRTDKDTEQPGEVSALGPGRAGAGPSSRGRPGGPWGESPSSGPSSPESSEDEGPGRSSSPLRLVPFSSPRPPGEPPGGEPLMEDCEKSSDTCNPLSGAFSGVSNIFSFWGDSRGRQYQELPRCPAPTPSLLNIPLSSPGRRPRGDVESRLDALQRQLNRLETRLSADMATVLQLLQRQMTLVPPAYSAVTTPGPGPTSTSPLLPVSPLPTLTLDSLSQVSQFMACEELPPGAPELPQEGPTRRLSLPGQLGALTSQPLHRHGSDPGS
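Note: peak tail current of the secondary pulse compared with the same well before compound.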

SMILES	hERG current change (%, negative = inhibition) at 10uM [%]
Cc1ccc(-n2nc3c(c2NC(=O)c2ccc4c(c2)OCO4)CS(=O)C3)cc1 (stereo not shown)	7.09
Cc1ccc(S(=O)(=O)N2CCN(C)CC2)c2nsnc12	24.1
Cc1ccccc1NC(=O)c1ccc(CN2CCc3ccccc3C2)cc1	-16.4
CCN(CC)CCOC(=O)C1(c2ccc(OC)c(OC)c2)CCCC1.Cl	-16.9
CNc1cc(C)c(C#N)c2nc3ccccc3n12	-8.75
Nc1ccccc1C(=O)NC1CCCCNC1=O (stereo not shown)	26.2
Cn1c(=S)[nH]c2c(c1=O)C(C)(C)Cc1ccccc1-2	10.9
Cc1cccc(/C=N/NC(=O)c2cccc(NC(=O)c3ccccc3)c2)n1	0.172
CCOC(=O)N1CCN(Cc2cn[nH]c2-c2cccc3ccccc23)CC1	-4.57
Cc1c(C(=O)O)oc2c1C(O)CCC2 (stereo not shown)	0.768
CCOc1ccccc1N1CC(C(=O)Nc2c(C)n(C)n(-c3ccccc3)c2=O)CC1=O (stereo not shown)	20.7
Cc1nn(CC(=O)NCCCN2CCCCC2)c(=O)c2cc(-c3ccccc3)nn12	-49.4
COc1ccc(CCNC2CC(=O)N(CCc3ccccc3)C2=O)cc1OC (stereo not shown)	0.286
C=CCc1cccc(/C=N/NC(=O)c2ccccc2Br)c1O	-50.2
CCOC(=O)C1(CCOC)CCN(Cc2ccncc2)CC1	8.26
C=C(C)CC1(NC(C)c2ccccc2)CCCCC1 (stereo not shown)	4
C=CCn1c(SCC(=O)N(CC)C2CCS(=O)(=O)C2)nc2cc(C(=O)O)ccc2c1=O (stereo not shown)	5.01
O=C1C(=O)N(CCc2c[nH]c3ccccc23)C(c2cccnc2)/C1=C(/O)c1ccccc1 (stereo not shown)	2.24
COC(=O)c1ccc(NC(=O)C2CCN(C(=O)c3cc(OC)c(OC)c(OC)c3)CC2)cc1	6.73
Cc1ccc(C(=O)N2CCN(CCNC(=O)C(=O)NCc3ccc(Cl)cc3)CC2)cc1	-74
Cl.OC(COCCOc1ccc(Br)cc1)CN1CCCCC1 (stereo not shown)	-37.1
O=C(c1ccc2snnc2c1)N1CCSCC1	4.21

SMILES	hERG current change (%, negative = inhibition) at 10uM [%]
COc1cc(C(=O)OCC(=O)N2CCCCC2C)ccc1OCc1c(C)noc1C (stereo not shown)	6.3
Cn1c(SCC(=O)N2CCCC2=O)nc2ccccc21	28.2
O=C(O)C(=O)O.OC(COCc1cccs1)CN1CCN(c2cccc(Cl)c2)CC1 (stereo not shown)	-63.8
Cc1ccc(C)c(NS(=O)(=O)c2ccc3c(c2)NC(=O)CCS3)c1	-15
Cc1cc[n+](-c2[nH]c(=O)sc2/C=N/N=C(\[O-])c2ccncc2)cc1	5.61
C=CCNC(=O)c1ccc(C(=O)c2ccccc2)cc1	-27.8
CCc1ccc(S(=O)(=O)NCCc2cn3ccc(C)cc3n2)s1	-54.2
COc1ccc(-c2nn(-c3ccccc3)cc2C(=O)NCC2CCCO2)cc1 (stereo not shown)	-0.557
O=C(N/N=C/c1ccncc1)c1cccc(NC(=O)c2ccccc2Cl)c1	-2.33
COCCN1C(=O)/C(=C/c2ccc(OCc3ccc(C(=O)O)cc3)c(OC)c2)SC1=Nc1ccccc1	7.58
C[N+](C)(C)CCN1C(=O)CSC1=O.[I-]	10.3
CCC(C(=O)c1ccc2ncccc2c1)c1ccccc1 (stereo not shown)	-52.7
Cn1nc(-c2ccccc2)c(C(=O)Nc2ccc(Cl)cc2)c1Cl	-12.7
CC(C)CCNc1cc(=O)n(C)c(=O)n1C	4.5
O=C(CSc1nnc(-c2ccc(O)cc2)n1Cc1ccccc1)NNC(=O)c1ccc(Br)cc1	-4.24
CC(=O)Nc1ccc(NC(=O)CSc2nnnn2C2CCCCC2)cc1	-8.79
COC(=O)CSc1nnc(CNS(=O)(=O)c2ccc(C)cc2)n1C	1.97
Cc1cccc(OCC(O)CN2CCc3ccccc3C2)c1.Cl (stereo not shown)	-38
O=C(c1ccc(N2CCN(C3CC(=O)N(Cc4cccs4)C3=O)CC2)cc1)c1cccnc1 (stereo not shown)	-73.5
Cc1cc(C)c(S(=O)(=O)N2CCN(C(=O)CCn3nc(C)c(C)c3C)CC2)c(C)c1	-35.8
O=C(CSc1nnc(NC2CCCCC2)s1)NC1CCS(=O)(=O)C1 (stereo not shown)	-0.507
